tim23-1 inh: growth inhibitors of tim23-1 mutant yeast, primary screen, luminescence, uHTS | S. cerevisiae tim23-1 growth, BacTiter-Glo luminescence, 24 h | AID 463212, 2010 | actives 1.3% (n = 330,000) | inhibition, % at 20 µM;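 active means growth inhibition of the mutant yeast at or above 50%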;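 further: temperature-sensitive mutant grown at 25 °C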
tim10-1 inh: growth inhibitors of tim10-1 mutant yeast, primary screen, luminescence, uHTS | S. cerevisiae tim10-1 ts strain growth, BacTiter-Glo, 24 h | inhibition, % at 20 µM | actives 2.2% (n = 330,000);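 active means inhibition of at least 40%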;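 further: mutant grown at 25 °C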
TIM10 inh: growth inhibitors of isogenic TIM10 control yeast, primary screen, counter-screen for tim10-1 yeast inhibitor project, luminescence, uHTS | actives 1.4% (n = 330,000) | inhibition, % at 10 µM | S. cerevisiae TIM10 strain growth, BacTiter-Glo luminescence, 24 h;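 active means inhibition of 40% or more at the single tested concentration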;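 further: wild-type TIM10 isogenic control strain grown at permissive 25 °C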
V-ATPase pH: regulators of yeast V-ATPase proton pumping, primary screen, pHLuorin cytosolic pH fluorescence; actives 0.37% (n = 350,000); S. cerevisiae; response, % at 10 µM; in the data active means response mostly above about 7.3%, no sharp cut-off; inactive means mostly below about 5.4%; further: actives read high
NALP1 inh: NALP1 inflammasome inhibitors in reconstituted yeast, colorimetric, S. cerevisiae, triplicate retest; S. cerevisiae NALP1/ASC/caspase-1 growth, X-gal OD620, 72 h; inhibition, % at 10 µM; actives 0.61% (n = 280,000); in the data active means inhibition mostly above about 24%, no sharp cut-off; inactive means mostly below about 32%
NLRP3 yeast inh: NALP3 inflammasome inhibitors in reconstituted yeast, primary screen, luminescence, uHTS | inhibition, % at 10 µM | Yeast reconstituted NLRP3/ASC/caspase-1, beta-gal luminescence, 24 h | actives 0.39% (n = 330,000);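 active means inhibition of 50% or more; inactive means inhibition below 50%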
tim10-1 conf: growth inhibitors of tim10-1 mutant yeast, confirmation, single concentration, luminescence, S. cerevisiae; shares compounds with tim10-1 inh; S. cerevisiae tim10-1 ts strain growth, BacTiter-Glo, 24 h; inhibition, % at 20 µM; actives 56% (n = 7,400); AID 463213, 2010;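 active means inhibition of yeast growth at or above a set limit in either of two repeat tests at 20 µM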;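 further: tim10-1 mutant grown at permissive 25 °C to find synthetic lethal compounds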
Hits are given with their value. Most compounds without a hit are left out; they make up all but 4.2% or so of the library.

`N#Cc1ccc(COC(=O)c2cccnc2Cl)cc1` gave tim23-1 inh inactive, tim10-1 inh inactive, TIM10 inh inactive, V-ATPase pH inactive, NALP1 inh inactive and NLRP3 yeast inh inactive.
For CCOc1c(C=C(C#N)C#N)c2ccccc2n1CC the results were tim23-1 inh inactive, tim10-1 inh 42, TIM10 inh inactive, V-ATPase pH inactive, NALP1 inh inactive, NLRP3 yeast inh inactive and tim10-1 conf inactive.
Cc1csc(NC(=O)CSc2nnc(-c3cccs3)n2C)n1 was read as tim23-1 inh inactive, tim10-1 inh inactive, TIM10 inh inactive, V-ATPase pH inactive, NALP1 inh inactive and NLRP3 yeast inh inactive.
`COc1ccc(CCn2c(-c3ccco3)nc3nc4ccccc4nc32)cc1` gave tim23-1 inh inactive, tim10-1 inh 41.2, TIM10 inh inactive, V-ATPase pH inactive, NALP1 inh inactive, NLRP3 yeast inh inactive and tim10-1 conf inactive.
Screening O=c1c2ccccc2nc2c3ccccc3c(NCCO)nn12 returned tim23-1 inh inactive, tim10-1 inh 42, TIM10 inh inactive, V-ATPase pH inactive, NALP1 inh inactive, NLRP3 yeast inh inactive and tim10-1 conf 33.
For CCc1csc(CCNC(=O)C2CCC(=O)N(CCOC)C2)n1 (stereo unspecified) the results were tim23-1 inh inactive, tim10-1 inh inactive, TIM10 inh inactive, V-ATPase pH inactive, NALP1 inh inactive and NLRP3 yeast inh inactive.
For Cc1onc(-c2ccccc2)c1C(=O)Nc1sc2c(c1C(N)=O)CCC2 the results were tim23-1 inh inactive, tim10-1 inh 46.5, TIM10 inh inactive, V-ATPase pH inactive, NALP1 inh inactive, NLRP3 yeast inh inactive and tim10-1 conf inactive.
COC(=O)c1c(C)nc(C)c(C(=O)OC)c1-c1ccc(OC)cc1 was read as tim23-1 inh inactive, tim10-1 inh inactive, TIM10 inh inactive, V-ATPase pH inactive, NALP1 inh inactive and NLRP3 yeast inh inactive.
Screening Cc1ccc(S(=O)(=O)/C=C/c2ccccc2)cc1 returned tim23-1 inh inactive, tim10-1 inh 48, TIM10 inh inactive, V-ATPase pH inactive, NALP1 inh inactive, NLRP3 yeast inh inactive and tim10-1 conf inactive.
Fc1ccc(CNCc2ccccc2C(F)(F)F)cc1 was read as tim23-1 inh inactive, tim10-1 inh inactive, TIM10 inh inactive, V-ATPase pH inactive, NALP1 inh inactive and NLRP3 yeast inh inactive.
`CCNC(=O)CCS(=O)(=O)c1ccc2ccccc2c1` gave tim23-1 inh inactive, tim10-1 inh inactive, TIM10 inh inactive, V-ATPase pH inactive, NALP1 inh inactive and NLRP3 yeast inh inactive.
Screening O=S(=O)(c1ccc(F)cc1)N1CCN(Cc2nnc(-c3ccccc3)o2)CC1 returned tim23-1 inh inactive, tim10-1 inh inactive, TIM10 inh inactive, V-ATPase pH inactive and NLRP3 yeast inh inactive.
`Oc1cc(-c2ccccc2)c2ccccc2c1` gave tim23-1 inh inactive, tim10-1 inh 54, TIM10 inh inactive, V-ATPase pH inactive, NALP1 inh inactive, NLRP3 yeast inh inactive and tim10-1 conf 51.
`O=C(NN1CCOCC1)c1ccc(Br)cc1` gave tim23-1 inh inactive, tim10-1 inh 42, TIM10 inh inactive, V-ATPase pH inactive, NLRP3 yeast inh inactive and tim10-1 conf inactive.
CCCCn1nnnc1SCC(=O)c1cc(Cl)ccc1OC was read as tim23-1 inh inactive, tim10-1 inh 52, TIM10 inh inactive, V-ATPase pH inactive, NALP1 inh inactive, NLRP3 yeast inh inactive and tim10-1 conf 33.

Screening data: PubChem, several laboratories
